Mcl1-Bid inh: Mcl-1/Bid binding inhibitors, primary screen, biochemical, TR-FRET, 1536-well; Induced myeloid leukemia cell differentiation protein Mcl-1 (Homo sapiens), Q07820; 220,000 compounds, 0.97% hits; inhibition, % at 21.7 µM; TR-FRET Mcl-1/Bid-Dy647 peptide binding;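 active = compounds that cut the binding signal by more than half at the single screening dose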;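 also: His-tagged Mcl-1 with europium anti-His antibody binding Bid BH3 peptide; 0% = Mcl-1 plus peptide wells and 100% = peptide-only wells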
Target sequence (Q07820 whole entry, looked up): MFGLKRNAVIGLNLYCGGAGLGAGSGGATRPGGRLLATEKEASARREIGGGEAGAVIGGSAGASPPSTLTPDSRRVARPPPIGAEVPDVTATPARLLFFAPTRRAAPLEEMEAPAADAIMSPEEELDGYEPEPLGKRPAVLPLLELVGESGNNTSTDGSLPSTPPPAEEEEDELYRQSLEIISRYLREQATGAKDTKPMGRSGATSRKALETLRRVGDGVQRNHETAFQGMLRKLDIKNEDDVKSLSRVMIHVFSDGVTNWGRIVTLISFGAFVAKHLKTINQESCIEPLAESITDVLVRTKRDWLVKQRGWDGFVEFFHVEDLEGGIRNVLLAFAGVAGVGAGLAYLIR
MCL1 BIM primary: inhibitors of MCL1 binding to BIM-BH3, primary screen, biochemical, fluorescence polarization | inhibition, % at 10.9 µM | 320,000 compounds, 0.68% hits | Induced myeloid leukemia cell differentiation protein Mcl-1 (Homo sapiens), Q07820 | GST-MCL1 / FITC-Bim-BH3 fluorescence polarization;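 active = inhibition above the mean inhibition of all tested compounds plus 3 SD, set per campaign, cut at about 40% in these data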;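 also: 0% = DMSO wells and 100% = unlabeled Bim-BH3 peptide control; higher means more loss of mP so more displacement of Bim peptide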
14-3-3 Bad PPI: inhibitors of 14-3-3 zeta/Bad binding, primary screen, biochemical, TR-FRET, bovine 14-3-3 zeta | 14-3-3 protein zeta/delta (Bos taurus), P63103 | TR-FRET 14-3-3zeta/Dy647-pBad peptide displacement, 1 h | inhibition, % at 21.7 µM | 220,000 compounds, 0.71% hits | AID 781, 2007;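 active = inhibition above about 70%, limit read from the data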;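 also: 0% = full 14-3-3 plus peptide FRET controls and 100% = background without 14-3-3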
Target sequence (P63103 whole entry, looked up): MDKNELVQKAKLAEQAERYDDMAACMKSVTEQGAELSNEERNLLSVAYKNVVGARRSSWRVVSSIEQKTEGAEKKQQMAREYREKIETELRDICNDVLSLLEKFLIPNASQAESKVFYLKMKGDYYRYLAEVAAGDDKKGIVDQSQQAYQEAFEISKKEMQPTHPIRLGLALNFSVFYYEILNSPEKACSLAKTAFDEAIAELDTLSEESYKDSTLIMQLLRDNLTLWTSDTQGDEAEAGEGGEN
Mcl1 Noxa PPI: Mcl-1/Noxa binding inhibitors, primary screen, biochemical, TR-FRET, 1536-well. TR-FRET Mcl-1/Noxa peptide binding, 2 h. inhibition, % at 21.7 µM. 220,000 compounds, 1.5% hits. AID 1022, 2008;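 active = compounds that cut the protein-peptide binding signal by more than 50% relative to plate controls in a single-dose test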;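 also: His-tagged Mcl-1 with rhodamine Noxa BH3 peptide and terbium anti-His antibody; 0% = Mcl-1 plus Noxa peptide wells and 100% = peptide-only wells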
Bim-Mcl-1: inhibitors of Bim peptide binding to Mcl-1, primary screen, biochemical, bead-based flow cytometry, multiplex; Induced myeloid leukemia cell differentiation protein Mcl-1 (Homo sapiens), Q07820; Bim peptide-Mcl-1 binding; inhibition, % at 10 µM; 190,000 compounds, 0.1% hits; AID 1009, 2008; in the data active = inhibition above about 40%;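 also: 0% = no compound tracer wells and 100% = peptide blocker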
eIF4E 4G PPI: eIF4E–eIF4G protein interaction inhibitors, primary screen, biochemical, uHTS, TR-FRET, eIF4GI fragment | 220,000 compounds, 0.37% hits | inhibition, % at 21.7 µM | TR-FRET eIF4E-eIF4GI(517-606) binding, 2 h;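 active = inhibition above about 30%, limit read from the data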;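 also: 0% = full FRET control wells and 100% = background wells lacking eIF4GI fragment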
* marks the source's active call; other numbers are inactive results; . = not tested or not shown; [ ] = remark or other dose. Most compounds without a hit are left out; they make up all but 2.6% or so of the library.

SMILES	Mcl1-Bid inh	MCL1 BIM primary	14-3-3 Bad PPI	Mcl1 Noxa PPI	Bim-Mcl-1	eIF4E 4G PPI
O=C(COc1ccc2ccccc2c1)Nc1ccc(Br)cc1C(=O)O	.	-10	.	.	.	.
Oc1ccccc1Nc1nc(NCC2CCCO2)c2ccccc2n1 (configuration not stated)	-53	6	77*	35	3	-7
COC(=O)N/N=C/c1cc(N=Nc2ccccc2)ccc1O	-15	7	0	-14	.	-9
CCOC(=O)C1CSc2[nH]c(=O)sc2C1c1ccccc1 (configuration not stated)	-9	6	-8	6	0	-10
Cc1nn2c(N)c(C#N)cnc2c1-c1ccc(Cl)cc1	-33	0	0	-28	0	-8
CCOC(=O)CCCc1sc(N)nc1-c1[nH]c(=O)[nH]c1C	7	21	80*	24	0	0
CCOC(=O)c1ccc(NC(=O)Cn2ncc(Cl)c(Cl)c2=O)cc1	11	-7	1	81*	-5	4
O=S(=O)(c1ccc(Cl)cc1)N1CCC2(CC1)CO2	-8	-11	-6	7	-1	4
CC1CCCCC1NC(=O)CC1Oc2ccccc2NC1=O (configuration not stated)	52*	-10	-2	-16	.	2
Cc1c(C(=O)OCC(=O)Nc2ccc(C(N)=O)cc2)cccc1[N+](=O)[O-]	-6	3	-1	7	2	3
N#CCc1ccc(OC(=O)c2ccncc2)cc1	.	4	.	.	.	.
Cc1ccc(C(=O)NNC(=O)c2ccc3ncccc3c2)cc1	-9	.	4	-4	50*	5
COc1ccc(OCC(=O)NNC(=O)c2cccc(O)c2)cc1	-45	12	-7	13	-2	3
O=C(O)CCN1C(=O)/C(=C/c2ccc(-c3nc4ccccc4s3)o2)SC1=S	94*	15	22	104*	9	18
O=C(NC1CC1)c1ccc2c(c1)S(=O)(=O)c1cc(Cl)ccc1C2=O	.	4	.	.	.	.
COc1ccccc1/C=C/C=N/NC(=O)c1cc(-c2ccco2)[nH]n1	-37	23	12	62*	.	8
CCOc1ccc(NC(=O)Nc2c(C)n(C)n(-c3ccccc3)c2=O)cc1	.	-11	.	.	.	.
CCN=c1scc(-c2ccco2)n1/N=C/c1ccc(O)cc1	-16	-3	26	9	3	3
C/C(=N\NC(=O)c1ccc(NS(=O)(=O)c2cccs2)cc1)c1ccc(O)cc1O	-21	11	-3	4	.	-3
C/C(=N\NC(=O)C1=NNC(=O)C1C)c1cccs1 (configuration not stated)	-16	-14	-13	-3	0	5
CN(C)CCOCCOc1ccccc1-c1ccccc1	48	10	87*	5	-2	3
CCc1nnc(NC(=O)c2sc3nc4c(cc3c2N)CCCCC4)s1	2	9	14	48	0	-2
Cc1ccc(N2C(=O)c3ccccc3C2=O)cc1	-23	-7	1	-1	.	1
O=C(CSc1nnc(COc2ccccc2Cl)o1)NC(=O)NCc1ccco1	-40	25	-1	81*	.	16
Cc1ccc2n(n1)c(=O)c(Cc1ccccc1)c([O-])[n+]2-c1ccccc1	-12	13	-1	12	-1	3
SMILES	Mcl1-Bid inh	MCL1 BIM primary	14-3-3 Bad PPI	Mcl1 Noxa PPI	Bim-Mcl-1	eIF4E 4G PPI
O=C(O)c1cc(-c2ccco2)nn1-c1ccc(Cl)cc1	-13	.	69	81*	-2	31*
O=C(NC(=S)N1CCCc2ccccc21)c1ccc(Cl)cc1	-53	10	-4	51*	-5	-2
CN(C)c1oc(-c2ccccc2Cl)nc1P(=O)(c1ccccc1)c1ccccc1	-12	5	37	64*	0	12
COC(=O)CCC(=O)OC1(C)C(=O)C=C2C=C(C3CC3)N(c3cccc(C#N)c3)C=C2C1=O (configuration not stated)	-66	43*	-2	1	.	1
Cc1cccc(CS(=O)(=O)Cc2ccc(C(=O)NC3CCCCCC3)o2)c1	.	0	.	.	.	.
COc1cc(/C=C2\SC(=O)N(c3ccc(Cl)cc3)C2=O)cc([N+](=O)[O-])c1O	90*	.	93*	76*	1	71*
O=C(Nc1nccs1)C1CC(=O)N(Cc2ccco2)C1 (configuration not stated)	88*	0	-8	8	-1	4
COC(=O)N/N=C/c1cc(N=Nc2ccccc2Cl)ccc1O	7	2	16	88*	.	5
CC1=N/C(=C\c2ccc([N+](=O)[O-])cc2)C(=O)N1c1ccc(F)cc1F	.	-11	.	.	.	.
COc1ccc(/C=N/n2c(-c3n[nH]c4c3CCC4)n[nH]c2=S)cc1OC	-79	-21	-9	65*	-6	10
O=C1c2cccnc2C(Nc2ccc(F)c(Cl)c2)N1Cc1cccs1 (configuration not stated)	52*	10	26	31	0	-1
COc1ccc2sc(N3C(=O)CC(Cc4cccc(C)c4)C3=O)nc2c1 (configuration not stated)	-4	-5	88*	10	-2	0
COc1cccc(NC(=O)C(NCCC(C)C)c2ccccc2)c1 (configuration not stated)	-1	-5	-13	17	-4	-4
Cc1cccc(NC(=O)c2cccs2)n1	-5	4	-5	78*	5	6
CCc1nnc(NC(=O)c2sc3nc4c(cc3c2N)CCCCCC4)s1	42	-5	57	53*	-4	17
COC(=O)CN1C(=O)N/C(=C/c2ccc(C)o2)C1=O	-26	26	50	33	-3	4
c1ccc(N2CCN(c3nc(-c4cccs4)nc4ccccc34)CC2)cc1	-9	-4	-7	0	5	-2
CC1Cc2c([nH]c3ccccc23)C(=O)N1 (configuration not stated)	.	1	.	.	.	.
O=C(O)c1cc(S(=O)(=O)N2CC3CC3C2C(=O)O)c(Cl)cc1Cl (configuration not stated)	.	1	.	.	.	.
O=C(CN1C(=O)/C(=C/c2cccc(Br)c2)SC1=S)NC1=NCCS1	0	1	8	55*	-4	11
O=C(C[n+]1cccc2ccccc21)c1ccc(Br)cc1	.	-1	.	.	.	.
